# According to the supplement of paper PMC10037445:
# ± gives the standard deviation of the averaged measurements. Whole data set: some 2,900 compounds, median “IRF Lucia reporter activity, fold change vs agonist alone” near 0.9, cut for the highest 2% near 2.8. The list comes from a sample in which the highest values are over-represented; it also holds similar structures and randomly drawn compounds.
# What was measured:
# RAW-Dual [1] = assay: IRF Lucia reporter activity, fold change vs agonist alone; cytotoxicity flag (confluency mask): not cytotoxic; higher = enhanced IRF activity
# How it was run: (§1)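 Reporter activity is given as fold change relative to agonist-alone wells. To measure it, 50 nL of library stock was pin-tooled onto RAW-Dual macrophages (50,000 cells/well, DMEM, 384-well plates), a PRR agonist followed 1 h later, and cells stayed at 37 °C, 5% CO2. Twenty hours on, supernatant was assayed for IRF (QuantiLuc luminescence) and NF-κB (QuantiBlue, 620 nm absorbance), and wells under 70% of agonist-control IncuCyte confluency in both mask sets were marked cytotoxic.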
# RAW-Dual [2] = assay: IRF Lucia reporter activity, fold change vs agonist alone; higher = enhanced IRF activity; settings: library stock concentration (final ~1000-fold dilution): 10 mM, agonist: MPLA (TLR4) […]
# How it was run: as §1
# RAW-Dual [3] = assay: IRF Lucia reporter activity, fold change vs agonist alone; cytotoxicity flag (confluency mask): cytotoxic (confluency <70% of control); higher = enhanced IRF activity
# How it was run: as §1
# [4] = agonist: 3'3'-cGAMP (STING) 10 ug/mL
# [5] = cytotoxicity flag (confluency mask): cytotoxic (confluency <70% of control)
# [6] = cytotoxicity flag (confluency mask): not cytotoxic
compound,measurement,setting,value
CN1C(=O)C(Cc2c[nH]c3ccccc23)NC1=S (centres undefined) (library stock concentration (final ~1000-fold dilution): 10 mM),IRF Lucia reporter activity,RAW-Dual [1]; [4],0.553
same,IRF Lucia reporter activity,RAW-Dual [1]; agonist: LPS (TLR4) 0.1 ug/mL,3.04
CC(C)CC1NC(=O)C(C(C)C)NC(=O)C2CCCN2C(=O)C(CC(=O)O)NC(=O)C(Cc2c[nH]c3ccccc23)NC1=O (centres undefined) (library stock concentration (final ~1000-fold dilution): 10 mM),IRF Lucia reporter activity,RAW-Dual [1]; [4],1.23
same,IRF Lucia reporter activity,RAW-Dual [1]; agonist: LPS (TLR4) 0.1 ug/mL,1.01
CN1C(=O)NC(Cc2c[nH]c3c(Cl)cccc23)C1=O (centres undefined) (library stock concentration (final ~1000-fold dilution): 10 mM),IRF Lucia reporter activity,RAW-Dual [1]; [4],0.896
same,IRF Lucia reporter activity,RAW-Dual [1]; agonist: LPS (TLR4) 0.1 ug/mL,0.697
CC(=O)OCC1OC([S-])C(OC(C)=O)C(OC(C)=O)C1OC(C)=O.CCP(CC)CC.[Au+] (centres undefined),IRF Lucia reporter activity,RAW-Dual [2]; [5],0.0231
CC(=O)OCC1OC([S-])C(OC(C)=O)C(OC(C)=O)C1OC(C)=O.CCP(CC)CC.[Au+] (centres undefined) (library stock concentration (final ~1000-fold dilution): 10 mM),IRF Lucia reporter activity,RAW-Dual [3]; [4],0.0169
same,IRF Lucia reporter activity,RAW-Dual [3]; agonist: LPS (TLR4) 0.1 ug/mL,0.0188
CC(=O)OC1CC/C(C)=C/CC/C(C)=C/CC2(C(C)C)CCC1(C)O2 (centres undefined) (library stock concentration (final ~1000-fold dilution): 10 mM),IRF Lucia reporter activity,RAW-Dual [1]; [4],0.818 ± 0.25
same,IRF Lucia reporter activity,RAW-Dual [1]; agonist: LPS (TLR4) 0.1 ug/mL,0.744 ± 0.15
O=C(/C=C/c1ccc(O)c(O)c1)O[C@@H]1C[C@@](O)(C(=O)O)C[C@@H](O)[C@@H]1O (library stock concentration (final ~1000-fold dilution): 10 mM),IRF Lucia reporter activity,RAW-Dual [1]; [4],1.02
same,IRF Lucia reporter activity,RAW-Dual [1]; agonist: LPS (TLR4) 0.1 ug/mL,1.23
CS(=O)(=O)O.Cc1c(O)cccc1C(=O)NC(CSc1ccccc1)C(O)CN1CC2CCCCC2CC1C(=O)NC(C)(C)C (centres undefined),IRF Lucia reporter activity,RAW-Dual [2]; [6],2.24
CS(=O)(=O)O.Cc1c(O)cccc1C(=O)NC(CSc1ccccc1)C(O)CN1CC2CCCCC2CC1C(=O)NC(C)(C)C (centres undefined) (library stock concentration (final ~1000-fold dilution): 10 mM),IRF Lucia reporter activity,RAW-Dual [1]; [4],0.918
same,IRF Lucia reporter activity,RAW-Dual [1]; agonist: LPS (TLR4) 0.1 ug/mL,3.62
CC(C)(C)NC(=O)C1CN(Cc2cccnc2)CCN1CC(O)CC(Cc1ccccc1)C(=O)NC1c2ccccc2CC1O.O=S(=O)(O)O (centres undefined) (library stock concentration (final ~1000-fold dilution): 10 mM),IRF Lucia reporter activity,RAW-Dual [1]; [4],1.1
same,IRF Lucia reporter activity,RAW-Dual [1]; agonist: LPS (TLR4) 0.1 ug/mL,0.77
CC(C)c1nc(CN(C)C(=O)NC(C(=O)NC(Cc2ccccc2)CC(O)C(Cc2ccccc2)NC(=O)OCc2cncs2)C(C)C)cs1 (centres undefined) (library stock concentration (final ~1000-fold dilution): 10 mM),IRF Lucia reporter activity,RAW-Dual [1]; [4],0.757
same,IRF Lucia reporter activity,RAW-Dual [1]; agonist: LPS (TLR4) 0.1 ug/mL,1.34
CC(C)c1nc(CN(C)C(=O)NC(C(=O)NC(Cc2ccccc2)CC(O)C(Cc2ccccc2)NC(=O)OCc2cncs2)C(C)C)cs1 (centres undefined),IRF Lucia reporter activity,RAW-Dual [2]; [6],1.07
Cc1cc(C(=O)NC(C)(C)C)cc(C#Cc2ccc3c4c(oc3c2)C(C)(C)c2cc(NS(C)(=O)=O)ccc2C4=O)n1 (library stock concentration (final ~1000-fold dilution): 10 mM),IRF Lucia reporter activity,RAW-Dual [1]; [4],0.196
same,IRF Lucia reporter activity,RAW-Dual [1]; agonist: LPS (TLR4) 0.1 ug/mL,0.504
CCC1(O)CC2CN(CCc3c([nH]c4ccccc34)C(C(=O)OC)(c3cc4c(cc3OC)N(C=O)C3C(O)(C(=O)OC)C(OC(C)=O)C5(CC)C=CCN6CCC43C65)C2)C1.O=S(=O)(O)O (centres undefined) (library stock concentration (final ~1000-fold dilution): 10 mM),IRF Lucia reporter activity,RAW-Dual [1]; [4],0.107
same,IRF Lucia reporter activity,RAW-Dual [1]; agonist: LPS (TLR4) 0.1 ug/mL,2.02
CCC1(O)CC2CN(CCc3c([nH]c4ccccc34)C(C(=O)OC)(c3cc4c(cc3OC)N(C=O)C3C(O)(C(=O)OC)C(OC(C)=O)C5(CC)C=CCN6CCC43C65)C2)C1.O=S(=O)(O)O (centres undefined),IRF Lucia reporter activity,RAW-Dual [2]; [6],1.06
CCC1(O)CC2CN(CCc3c([nH]c4ccccc34)C(C(=O)OC)(c3cc4c(cc3OC)N(C)C3C(O)(C(=O)OC)C(OC(C)=O)C5(CC)C=CCN6CCC43C65)C2)C1.O=S(=O)(O)O (centres undefined) (library stock concentration (final ~1000-fold dilution): 10 mM),IRF Lucia reporter activity,RAW-Dual [3]; [4],0.226
same,IRF Lucia reporter activity,RAW-Dual [3]; agonist: LPS (TLR4) 0.1 ug/mL,2.16
CCC1=CC2CN(C1)Cc1c([nH]c3ccccc13)C(C(=O)OC)(c1cc3c(cc1OC)N(C)C1C(O)(C(=O)OC)C(OC(C)=O)C4(CC)C=CCN5CCC31C54)C2 (centres undefined),IRF Lucia reporter activity,RAW-Dual [2]; [5],2.68
CCC1(O)CC2CN(CCc3c([nH]c4ccccc34)C(C(=O)OC)(c3cc4c(cc3OC)N(C)C3C(O)(C(=O)OC)C(OC(C)=O)C5(CC)C=CCN6CCC43C65)C2)C1.O=S(=O)(O)O (centres undefined),IRF Lucia reporter activity,RAW-Dual [2]; [5],2.07
CCC1=CC2CN(C1)Cc1c([nH]c3ccccc13)C(C(=O)OC)(c1cc3c(cc1OC)N(C)C1C(O)(C(=O)OC)C(OC(C)=O)C4(CC)C=CCN5CCC31C54)C2 (centres undefined) (library stock concentration (final ~1000-fold dilution): 10 mM),IRF Lucia reporter activity,RAW-Dual [3]; [4],0.371
same,IRF Lucia reporter activity,RAW-Dual [3]; agonist: LPS (TLR4) 0.1 ug/mL,2.95
CCCCS(=O)(=O)NC(Cc1ccc(OCCCCC2CCNCC2)cc1)C(=O)O.Cl.O (centres undefined) (library stock concentration (final ~1000-fold dilution): 10 mM),IRF Lucia reporter activity,RAW-Dual [1]; [4],0.894
same,IRF Lucia reporter activity,RAW-Dual [1]; agonist: LPS (TLR4) 0.1 ug/mL,1.35
